Screens from PubChem BioAssay.
Rows were chosen to be rich in hits. Some 15% of all compounds tested hit in one or more screens of this group.
ELG1 repair inh – ELG1-dependent DNA repair inhibition; 2.3% of 330,000 active; AID 504467; HEK293T ELG1-luciferase reporter, luminescence, 16 h; DNA damage induced by 5-fluorouridine; Potency, µM (doses to about 46.1 µM), for the others: at the top dose activity change, negative = inhibition, actives largely listed as inhibitors; note: nearly all actives have a fitted effect of over 55% in size
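Overnight (16 hr) co-exposure of 2,000 cells/well to 5-fluorouridine and compound at 37 °C preceded detection. Luciferase was quantified via ONE-Glo luminescence; loss of signal denotes inhibition.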
DT40 TDP1 no CPT – qHTS for Inhibitors of human tyrosyl-DNA phosphodiesterase 1 (TDP1): qHTS in cells in absence of CPT. DT40 Tdp1-/- hTDP1 cells, no CPT, ATP luminescence, 48 h. Potency, µM (doses to about 46.2 µM), without a hit: at the highest dose activity change, negative = growth inhibition, hits mostly inhibitors. 15% of 420,000 active. AID 686978, 2013; note: nearly all actives have a fitted effect of over 55% in size
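A cellular qHTS used chicken DT40 cells lacking endogenous Tdp1 but carrying stably transfected human TDP1. Compounds were applied without camptothecin, and cell growth kinetics were judged by ATP-dependent luminescence after ≥48 hr.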
VP16 counter – inhibits Gal4-VP16 luciferase reporter, ROR gamma counter-screen | Drosophila S2 Gal4-VP16 UAS-luciferase, luminescence, 20 h | AID 2546 | Potency, µM (titrated, usually from 53.6 µM), inactives show at the highest dose activity, negative = inhibition, most hits filed as inhibitors | 3.5% of 310,000 active;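 note: Gal4-VP16 expression switched on by copper sulfate through the metallothionein promoter; nearly all actives have a fitted effect of over 50% in size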
RORgamma inh – blocks mouse ROR gamma transcriptional activity | P51450 | Drosophila S2 Gal4-RORgamma UAS-luciferase reporter, 20 h | Potency, µM (doses to about 53.6 µM), without a hit: top-dose activity change, negative = inhibition, most hits filed as inhibitors | 5.4% of 310,000 active | AID 2551; note: nearly all actives have a fitted effect of over 60% in size
Target sequence (P51450 whole entry, looked up, the tested form may be a part): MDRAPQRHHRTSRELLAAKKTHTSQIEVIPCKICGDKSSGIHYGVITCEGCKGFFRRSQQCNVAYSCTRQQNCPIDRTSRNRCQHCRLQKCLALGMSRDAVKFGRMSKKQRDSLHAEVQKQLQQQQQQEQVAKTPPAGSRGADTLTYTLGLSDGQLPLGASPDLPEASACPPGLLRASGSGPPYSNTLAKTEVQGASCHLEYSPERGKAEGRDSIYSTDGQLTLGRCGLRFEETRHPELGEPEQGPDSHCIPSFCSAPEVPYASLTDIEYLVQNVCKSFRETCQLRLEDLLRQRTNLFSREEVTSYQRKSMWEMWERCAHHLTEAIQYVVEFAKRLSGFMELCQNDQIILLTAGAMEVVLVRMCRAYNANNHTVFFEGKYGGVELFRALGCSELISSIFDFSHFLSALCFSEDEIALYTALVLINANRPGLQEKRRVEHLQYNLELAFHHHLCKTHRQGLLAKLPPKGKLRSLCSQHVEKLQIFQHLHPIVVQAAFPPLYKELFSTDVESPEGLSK
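Using a luciferase readout, inhibitors were identified by reduced reporter activity in Drosophila cells coexpressing a copper-inducible Gal4–ROR gamma fusion and UAS-driven Photinus luciferase, incubated 20 hr after 700 uM copper sulfate.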
12-LOX inh – blocks human arachidonate 12S-lipoxygenase; P18054; purified 12hLO, xylenol orange hydroperoxide absorbance; Potency, µM (series often up to 108 µM), for inactives: top-dose activity change, negative = inhibition, actives largely listed as inhibitors; 1.1% of 580,000 active
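Purified human 12hLO (150 nM final) in 25 mM Hepes, 0.01% Triton X-100, pH 7.0 was preincubated 15 min at room temperature with compound. Then 40 uM arachidonic acid was added, 30 min. Hydroperoxide was read by Fe-XO absorbance ratio 573/405 nm.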
TDP1 cell CPT – DT40-hTDP1 cell growth loss with CPT. Potency, µM (highest dose often 46.2 µM), without a hit: at the highest dose activity change, negative = growth inhibition, usual class: inhibitors. chicken DT40 Tdp1-/-;hTDP1 cells + 20 nM CPT, ATP luminescence, 48 h. 12% of 420,000 active; note: nearly all actives have a fitted effect of over 55% in size
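Cell growth measured by CellTiter-Glo luminescence after a minimum 48 h, 37 C compound exposure with 20 nM CPT in Tdp1-knockout DT40 cells stably expressing hTDP1, seeded 400/well; qHTS titration format.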
An asterisk follows results filed as active; u = inconclusive; x = no result given; [ ] = remark or other dose. Calls come from the whole dose curve; as a rule, active = well fitted curve in the direction sought with a large enough effect; inconclusive = small, poorly fitted or top-dose-only effect, or another doubt; inactive = no such curve, though single readings can be large; an effect the other way counts as inactive or inconclusive. % is set by controls: 0 for no effect and ±100 for the full control effect; potency is the fitted concentration of half-maximal effect.

SMILES	ELG1 repair inh	DT40 TDP1 no CPT	VP16 counter	RORgamma inh	12-LOX inh	TDP1 cell CPT
CCCCNC(=O)C1(C)CCCCN1Cc1ccc(OCc2ccccc2)cc1 (configuration not stated)	x	20.6µM*	x	x	-2.4%	20.6µM*
COc1cc(-c2cc(C(=O)NCCc3ccc(S(N)(=O)=O)cc3)c3ccccc3n2)cc(OC)c1OC	4.11µM*	3.26µM*	-3.5%	-3.9%	-9.5%	4.11µM*
CCC(CC)C(CNC(=O)c1ccccc1Br)N1CCOCC1 (configuration not stated)	x	x	x	x	0.3%	x
NC(=O)c1ccc(Nc2nc(C(N)COCc3ccccc3)cs2)cc1 (configuration not stated)	x	u	x	x	15.7%	u
O=C(CNc1cccc(OC(F)(F)F)c1)N1CCNC1=O	x	x	x	x	32.2%	x
Cc1nn(C)c(C(=O)Nc2ccn(Cc3c(F)c(F)cc(F)c3F)n2)c1[N+](=O)[O-]	-19.2%	u	3.0%	3.5%	-12.4%	-20.4%
COc1ccc(SCc2cc(=O)c3cc(Cl)ccc3[nH]2)cc1	x	3.66µM*	x	x	-14.2%	20.6µM*
COc1ccc(C(=O)N2CCN(C(=O)c3cn(C)c4ccccc34)CC2)cc1OC	x	x	x	x	-6.2%	x
CC(C)(C)OC(=O)C[C@@H]1C/C=C\C[C@@H](CC(=O)NCCO)C(=O)N[C@H](C(C)(C)C)COC1=O	21.1%	0.7%	x	x	-7.7%	-0.6%
O=C(CNc1cccc2ccccc12)c1ccc([N+](=O)[O-])cc1	u	13µM*	19.8%	-19.8%	-17.4%	14.6µM*
CCCCC(=O)N/N=C(/C)c1ccc(NC(=O)c2ccc(Cl)cc2)cc1	x	x	x	x	-53.3%	x
CC(=O)Nc1ccc(NC2=C(Cl)C(=O)c3ccccc3C2=O)cc1	u	u	-8.2%	u	-1.2%	u
O=C1c2c(nc(CNc3nccs3)n2Cc2ccccc2)NCCN1Cc1ccccc1F	x	x	x	x	82.3%	x
O=S(=O)(Nc1cc(Sc2cccc3cccnc23)c(O)c2ccccc12)c1ccccc1	9.2µM*	x	2.82µM*	1.26µM*	u	x
CCOC(=O)c1sc(NC(=O)c2ccc(=O)[nH]c2)nc1C	2.3%	-12.2%	-3.2%	-17.5%	-14.7%	-5.9%
Cc1ccc(-c2noc(CSc3nnc4ccccn34)n2)cc1F	x	x	x	x	-3.0%	x
Cc1onc(C(=O)NC2CCc3nn(C)c(=O)n3CC2)c1COc1ccccc1 (configuration not stated)	x	x	x	x	52.2%	x
O=C1CC2CCN(C(=O)c3ccc(C(F)(F)F)cc3)CC2CCN1 (configuration not stated)	x	x	x	x	0.0%[6.33 µM]	x
CCCOc1ccccc1C1CC(=O)NC(C)=C1C(=O)OCC(C)C (configuration not stated)	-9.4%	16.4µM*	-12.2%	29.2%	u	20.6µM*
Cc1ccc(NC(=O)Nc2ccccc2F)cc1S(=O)(=O)N1CCOCC1	20.6µM*	u	x	x	214.2%	u
CC1(c2ccc(C#N)cc2)NC(=O)N(Cc2coc(-c3cccs3)n2)C1=O (configuration not stated)	x	x	x	x	-4.4%	x
CCOC(=O)c1c(NC(=O)C(Sc2ccccc2)c2ccccc2)sc(C(=O)N(C)C)c1C (configuration not stated)	u	16.4µM*	-26.2%	u	2.4%	u
COC[C@@H]1CN(S(C)(=O)=O)C[C@H]1c1ccncc1	x	x	x	x	28.5%	x
COc1ccc(Oc2c(-c3ccc(O)cc3O)n[nH]c2C)cc1	-20.4%	-23.8%	-0.8%	-39.3%	4.9%	u
Cc1cc(C(=O)NCCCOC(C)C)c2c(C3CCCN3)noc2n1 (configuration not stated)	x	x	x	x	14.1µM*	x
SMILES	ELG1 repair inh	DT40 TDP1 no CPT	VP16 counter	RORgamma inh	12-LOX inh	TDP1 cell CPT
O=C(NNC(=O)C1CCCC1)c1ccc(CSc2ccc(Cl)cc2)cc1	x	x	x	x	5.5%	x
CC1CS(=O)(=O)N(c2ccc(S(=O)(=O)NCc3cccnc3)cc2)C1=O (configuration not stated)	x	x	x	x	21.7%	x
COc1cc2nc(SCc3ccc(Cl)cc3Cl)n(Cc3cccs3)c(=N)c2cc1OC	u	u	15.8µM*	u	-16.3%	u
Clc1ccc(-c2nnc(C34CC5CC(CC(C5)C3)C4)o2)cn1	12.6%	29.1µM*	1.9%	15.7%	x	u
COc1cccc(CNC2(Cc3cc(C(C)(C)O)on3)COC2)c1	x	x	x	x	12.3%[176 µM]	x
CCCCOC(=O)c1ccc(NC(=O)c2cc(-c3ccccc3)on2)cc1	x	-20.9%	x	x	-24.2%	-27.6%
CCOC(=O)C1CCN(Cc2ccc(OC)c(OCc3ccccc3)c2)CC1	-2.9%	18.4µM*	-1.4%	22.0%	u	13µM*
NC(=O)C1=C(Nc2ccc(F)cc2F)c2ccccc2S1(=O)=O	x	x	x	x	10.0%	x
COc1ccc(Cl)cc1NC(=S)NCCN1CCOCC1	-9.4%	5.3%	5.2%	-10.1%	-28.1%	-9.2%
CCOC(=O)c1cc2c(=O)n3cccc(C)c3nc2n(CC(C)C)c1=NC(=O)c1ccco1	13.4%	20.6µM*	4.7%	6.2%	u	u
O=S(=O)(Cc1ccccc1)NCc1cccc(CNS(=O)(=O)Cc2ccccc2)c1	x	x	x	x	35.5µM*	x
COc1ccc(N(C(=O)c2ccncc2)S(=O)(=O)c2ccc3c4c(cccc24)C(=O)N3C)cc1	-6.8%	u	u	-39.9%	16.9%	18.4µM*
Cc1cc(C)c(NC(=O)CNC(=O)c2cc(C3CC3)nc3c2cnn3C(C)C)c(C)c1	x	18.4µM*	x	x	-23.2%	u
O=c1c2ccccc2ncn1-c1ccc(Cl)cc1[N+](=O)[O-]	13.0%	u	2.8%	22.0%	0.3%	u
NC(N)=NN=C(c1ccc(F)cc1)c1ccc(C(F)(F)F)cc1	x	2.31µM*	x	x	u	2.59µM*
CC(C)(C)c1ccc(CC(=O)N2CCC2(C)C(=O)NS(=O)(=O)Cc2ccccc2)cc1 (configuration not stated)	x	-5.7%	x	x	-52.8%	-14.9%
O=C(NCC1CCCN1S(=O)(=O)c1cccs1)C(=O)Nc1ccc(F)cc1 (configuration not stated)	u	u	x	x	-10.1%	-49.6%
CCONC(=O)C(NC(=O)c1ccc(Cl)cc1)C(C)CC (configuration not stated)	x	x	x	x	2.5%	x
COc1ccccc1N1CCN(CCCCOc2cccc3ccccc23)CC1	u	9.2µM*	0.0%	15.3%	u	18.4µM*
C#CCN(CC=C)C(=O)c1ccc(OC2CCN(S(=O)(=O)N(C)C)CC2)cc1	20.6µM*	u	6.3%	33.5%	0.0%	u
